24 compounds from PubChem BioAssay (NCATS) can be followed below.

The structures appear in SMILES notation. Records with an inconclusive call do not appear. A call without a number means that no potency is given here. Calls of active or inactive are those of the source. Unless noted, the call rests on the fitted dose curve; in most records, active means well fitted inhibition curve with a large enough effect; inconclusive means small, poorly fitted or top-dose-only effect; inactive means flat fitted curve, though single readings scatter.

In one assay the target is T1, Tyrosine-protein phosphatase non-receptor type substrate 1 (Homo sapiens) + Leukocyte surface antigen CD47 (Homo sapiens) (UniProt P78324+Q08722). Description: CD47-SIRPalpha protein protein interaction - HTRF assay qHTS validation (AID 1347058; active means well fitted curve in the direction sought with a large enough effect in the signal ratio, not every such curve was filed as active; the % refers to the signal ratio). Conditions: TR-FRET HTRF CD47-His / biotin-SIRPalpha binding, ratio 665/615; series mostly up to 38.3 µM. The method in brief: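 Soluble extracellular domains (6His-CD47, Avi-tag-biotinylated SIRPalpha) in PBS pH 7.4 with 0.05% IGEPAL CA-630. Compounds were preincubated 30 min at RT with CD47 and anti-His-Eu, then SIRPalpha and SAV-XL665 were added. TR-FRET 665/615 ratio.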
T1 sequence (P78324 whole entry, looked up, the tested form may be a part): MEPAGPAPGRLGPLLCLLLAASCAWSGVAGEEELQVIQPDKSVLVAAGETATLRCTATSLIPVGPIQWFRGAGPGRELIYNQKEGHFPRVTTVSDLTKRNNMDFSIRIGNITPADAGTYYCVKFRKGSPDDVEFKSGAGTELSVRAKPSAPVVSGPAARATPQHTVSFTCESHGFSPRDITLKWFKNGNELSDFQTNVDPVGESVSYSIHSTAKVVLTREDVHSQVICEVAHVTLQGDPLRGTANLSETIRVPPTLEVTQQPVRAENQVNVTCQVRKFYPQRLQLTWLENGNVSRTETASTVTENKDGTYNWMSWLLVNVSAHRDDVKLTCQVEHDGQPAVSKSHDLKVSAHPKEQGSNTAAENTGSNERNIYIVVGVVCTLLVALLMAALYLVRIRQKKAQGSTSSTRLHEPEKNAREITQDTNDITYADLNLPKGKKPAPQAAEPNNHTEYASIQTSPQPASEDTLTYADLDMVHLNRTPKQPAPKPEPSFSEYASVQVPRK
T1 sequence (Q08722 whole entry, looked up, the tested form may be a part): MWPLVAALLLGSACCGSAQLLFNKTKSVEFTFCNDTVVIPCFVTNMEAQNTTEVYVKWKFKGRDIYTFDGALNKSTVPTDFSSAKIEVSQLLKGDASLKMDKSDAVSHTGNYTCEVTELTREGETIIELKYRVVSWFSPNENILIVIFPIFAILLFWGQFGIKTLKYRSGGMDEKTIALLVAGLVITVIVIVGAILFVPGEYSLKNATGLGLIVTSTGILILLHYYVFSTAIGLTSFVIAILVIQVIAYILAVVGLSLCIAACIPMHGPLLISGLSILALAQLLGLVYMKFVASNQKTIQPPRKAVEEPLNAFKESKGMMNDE
Regarding `NCc1cc(=O)[nH]o1`, the result was inactive.
The same measure, in the same setting: the value for `Clc1cnc(Oc2ccc(Oc3ncc(Cl)cc3Cl)cc2)c(Cl)c1` was “inactive”; that for `NC(CP(=O)(O)O)C(=O)O` (stereo not drawn) was “inactive”; that for `CNCCc1ccc(O)c(O)c1` was “inactive”.
Still for that read-out and setting: the entry for `O=C(O)CC[N+](=O)[O-]` is “inactive”; for `c1ccc2sc(C3(N4CCCCC4)CCCCC3)cc2c1` it is “inactive”.
`NC(CCP(=O)(O)O)C(=O)O` (stereo not drawn): the result was inactive.
Still for that read-out and setting: the value for `C[C@@H]1O[C@H](C[N+](C)(C)C)C[C@H]1O` was “inactive”; that for `NCCc1c[nH]c2ccccc12` was “inactive”.
Still for that read-out and setting: the entry for `NC(=NCCC[C@H](N)C(=O)O)N[N+](=O)[O-]` is “inactive”; for `COc1cc(C(O)CN)ccc1O` (stereo not drawn) it is “inactive”.
On the same count and under the same terms, the entry for `CC(C)Oc1cccnc1N(C)C1CCN(Cc2ccccc2)CC1` is “inactive”; for `C[C@]12CCC3C(CC[C@H]4C[C@H](O)CC[C@]34C)C1CC[C@@H]2C(=O)CO` (stereo partly drawn) it is “inactive”; for `Cn1cnc(CCN)c1` it is “inactive”.
Regarding `C=CCN1CC[C@]23CCCCC2[C@H]1Cc1ccc(O)cc13` (stereo partly drawn), the outcome was inactive.
Same read-out and setting: the entry for `NCCc1c[nH]c2ccc(O)cc12` is “inactive”; for `O=C(O)Cc1cnc[nH]1` it is “inactive”.
As for `CS(=N)(=O)CC[C@H](N)C(=O)O` (stereo partly drawn), the result was inactive.
Regarding `NC1CCc2cc(O)c(O)cc2C1` (stereo not drawn), the outcome was inactive.
Still for that read-out and setting: the value for `CCCN(CCC)C1CCc2ccc(O)cc2C1` (stereo not drawn) was “inactive”; that for `NC(N)=NOCCC(N)C(=O)O` (stereo not drawn) was “inactive”; that for `CCCN(CCC)[C@@H]1CCc2ccc(O)cc2C1` was “inactive”.
For the compound `Cc1nccc2c1[nH]c1ccccc12`, the result was inactive.
`C[N+]1(C)C2CCC1CC(OC(=O)C(CO)c1ccccc1)C2` (stereo not drawn): the result was inactive.

A further assay concerns the target T1, Tyrosine-protein phosphatase non-receptor type substrate 1 (Homo sapiens) + Leukocyte surface antigen CD47 (Homo sapiens). Description: CD47-SIRPalpha protein protein interaction - Alpha assay qHTS validation (AID 1347059).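 Further: bead proximity luminescence from CD47 binding SIRPalpha after compound preincubation with SIRPalpha.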 As to conditions: AlphaScreen CD47-His/biotin-SIRPalpha binding, LOPAC; series mostly up to 38.3 µM. In short, it runs like this: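 In PBS (pH 7.4) with 0.05% IGEPAL CA-630, compound is preincubated with biotin-Avi-SIRPalpha ectodomain before His-CD47 ectodomain and affinity beads are added. Light-protected room-temperature incubations; AlphaScreen readout.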
For orientation: In qHTS, concentration-response curves come from the screen itself.
Consider `NCc1cc(=O)[nH]o1`, for which the Potency result is “inactive”.
Still for that read-out and setting: the value for `Clc1cnc(Oc2ccc(Oc3ncc(Cl)cc3Cl)cc2)c(Cl)c1` was “inactive”; that for `NC(CP(=O)(O)O)C(=O)O` (stereo not drawn) was “inactive”; that for `CNCCc1ccc(O)c(O)c1` was “inactive”.
On to `O=C(O)CC[N+](=O)[O-]`, for which the Potency entry is “inactive”.
With `c1ccc2sc(C3(N4CCCCC4)CCCCC3)cc2c1`, the Potency result is “inactive”.
As to `NC(CCP(=O)(O)O)C(=O)O` (stereo not drawn), the Potency entry is “inactive”.
Still for that read-out and setting: the entry for `C[C@@H]1O[C@H](C[N+](C)(C)C)C[C@H]1O` is “inactive”; for `NCCc1c[nH]c2ccccc12` it is “inactive”; for `NC(=NCCC[C@H](N)C(=O)O)N[N+](=O)[O-]` it is “inactive”.
Same read-out and setting: the entry for `COc1cc(C(O)CN)ccc1O` (stereo not drawn) is “inactive”; for `CC(C)Oc1cccnc1N(C)C1CCN(Cc2ccccc2)CC1` it is “inactive”.
On the same count and under the same terms, the entry for `C[C@]12CCC3C(CC[C@H]4C[C@H](O)CC[C@]34C)C1CC[C@@H]2C(=O)CO` (stereo partly drawn) is “inactive”; for `Cn1cnc(CCN)c1` it is “inactive”.
Take `C=CCN1CC[C@]23CCCCC2[C@H]1Cc1ccc(O)cc13` (stereo partly drawn): the Potency result is “inactive”.
On the same count and under the same terms, the value for `NCCc1c[nH]c2ccc(O)cc12` was “inactive”.
Still for that read-out and setting: the entry for `O=C(O)Cc1cnc[nH]1` is “inactive”; for `CS(=N)(=O)CC[C@H](N)C(=O)O` (stereo partly drawn) it is “inactive”.
Same read-out and setting: the value for `NC1CCc2cc(O)c(O)cc2C1` (stereo not drawn) was “inactive”; that for `CCCN(CCC)C1CCc2ccc(O)cc2C1` (stereo not drawn) was “inactive”.
In the case of `NC(N)=NOCCC(N)C(=O)O` (stereo not drawn), the Potency entry was “inactive”.
Same read-out and setting: the value for `CCCN(CCC)[C@@H]1CCc2ccc(O)cc2C1` was “inactive”; that for `Cc1nccc2c1[nH]c1ccccc12` was “inactive”; that for `C[N+]1(C)C2CCC1CC(OC(=O)C(CO)c1ccccc1)C2` (stereo not drawn) was “inactive”.
